# “And” between values parts separate entries of the source, which are not always exact repeats. Equal entries are not always repeated. Results filed as inconclusive are left out. The source holds several records for some structures; these can differ, active in one and inactive in another. The source made the active and inactive calls. Unless noted, calls follow the shape of the full dose curve.
# Biological target: Estrogen receptor (Homo sapiens) (UniProt P03372)
# Assay: qHTS assay to identify small molecule agonists of the estrogen receptor alpha (ER-alpha) signaling pathway using the BG1 cell line (AID 743079; active = well fitted activation curve with a large enough effect in the repeat runs; also: nearly all actives have a fitted effect of over 20% in size)
# Details: BG1Luc4E2 cells, ERE-luciferase agonist, 22 h; series mostly up to 70.3 µM; activation: at the top concentration
# % is scaled to controls: 0 for no effect and ±100 for the full control effect; potency is read from the fitted curve at half-maximal effect.
# Estrogen receptor (Homo sapiens), sequence (P03372 whole entry, looked up): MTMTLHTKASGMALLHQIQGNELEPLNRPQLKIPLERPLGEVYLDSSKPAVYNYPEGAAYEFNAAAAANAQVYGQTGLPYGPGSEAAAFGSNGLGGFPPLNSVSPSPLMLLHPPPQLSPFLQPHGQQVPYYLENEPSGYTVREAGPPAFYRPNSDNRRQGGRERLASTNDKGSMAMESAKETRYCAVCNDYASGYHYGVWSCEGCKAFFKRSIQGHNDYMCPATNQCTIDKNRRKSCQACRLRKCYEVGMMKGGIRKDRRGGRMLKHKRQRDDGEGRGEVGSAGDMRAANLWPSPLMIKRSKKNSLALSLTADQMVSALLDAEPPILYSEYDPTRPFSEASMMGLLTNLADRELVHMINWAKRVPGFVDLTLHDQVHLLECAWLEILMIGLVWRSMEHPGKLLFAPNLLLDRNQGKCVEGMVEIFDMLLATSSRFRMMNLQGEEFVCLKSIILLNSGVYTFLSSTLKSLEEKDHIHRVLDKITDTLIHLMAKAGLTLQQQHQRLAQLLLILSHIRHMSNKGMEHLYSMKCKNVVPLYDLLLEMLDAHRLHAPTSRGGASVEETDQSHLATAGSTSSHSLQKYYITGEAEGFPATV
Structure (SMILES),Potency,activation
O=C1OC2(c3ccc(O)cc3Oc3cc(O)ccc32)c2ccccc21,inactive and 23.7 µM (active),–
O=C(O)c1cc(Cl)cc(Cl)c1,–,5.38% (inactive)
Nc1ccc2cc3ccccc3cc2c1,9.86 µM (active) and 24.3 µM (active),–
CCCCC(CC)COC(=O)CC(C(=O)OCC(CC)CCCC)S(=O)(=O)O (centres undefined),inactive and 15 µM (active),–
CC(=O)O[C@]1(C(C)=O)CC[C@H]2[C@@H]3C[C@H](C)C4=CC(=O)CC[C@]4(C)[C@H]3CC[C@@]21C,inactive,–
CC(C)CCOCc1ccccc1,–,9.49% (inactive)
CCC[C@H](N[C@@H](C)C(=O)N1[C@H](C(=O)O)C[C@@H]2CCCC[C@@H]21)C(=O)OCC,–,5.37% (inactive)
c1ccc2c(c1)-c1cccc3c1c-2cc1ccccc13,–,21% (inactive)
Nc1ccc(O)cc1,inactive,–
CCN(CC)c1ccc2c(C)cc(=O)oc2c1,–,-2.77% [at 95 µM] (inactive)
CC[C@@H](N)CO,–,2.57% [at 95 µM] (inactive)
CCCOC(=O)c1cc(O)c(O)c(O)c1,26.6 µM (active) and inactive,–
CC(=O)CC(=O)Nc1ccc2[nH]c(=O)[nH]c2c1,–,14.3% (inactive)
OCCN1CCNCC1,–,0.759% [at 95 µM] (inactive)

# System: not listed separately
# Assay: qHTS assay to identify small molecule antagonists of the estrogen receptor alpha (ER-alpha) signaling pathway using the BG1 cell line (AID 743080);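 also: BG1 cells stimulated with 17beta-estradiol alongside compound; nearly all actives have a fitted effect of over 25% in size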
# Details: BG1Luc4E2 ERE-luciferase antagonist mode, luminescence; series mostly up to 70.3 µM; activity change, negative = inhibition: at the top concentration
# Summary of the method: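 Endogenous full-length ER-alpha in BG1-Luc-4E2 cells drives a stably integrated 4×ERE luciferase gene; compounds were tested against 17beta-estradiol over 21.5 h, with luminescence and multiplexed viability fluorescence recorded.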
Structure (SMILES),Potency,"activity change, negative = inhibition"
CCCCCCCCCCCCCC[P+](CCCC)(CCCC)CCCC,6.82 µM (active) and 4.86 µM (active),–
O=C1OC2(c3ccc(O)cc3Oc3cc(O)ccc32)c2ccccc21,inactive,–
O=C(O)c1cc(Cl)cc(Cl)c1,–,17.3% (inactive)
Oc1c(Cl)cc(Cl)cc1Sc1cc(Cl)cc(Cl)c1O,26.6 µM (active) and 48.6 µM (active),–
CCCCC(CC)COC(=O)CC(C(=O)OCC(CC)CCCC)S(=O)(=O)O (centres undefined),inactive,–
CC(C)CCOCc1ccccc1,–,-0.129% (inactive)
CCC[C@H](N[C@@H](C)C(=O)N1[C@H](C(=O)O)C[C@@H]2CCCC[C@@H]21)C(=O)OCC,–,12.8% (inactive)
c1ccc2c(c1)-c1cccc3c1c-2cc1ccccc13,inactive,–
Nc1ccc(O)cc1,inactive,–
C1COC(NC(C2CC2)C2CC2)=N1,–,3.32% (inactive)
CCN(CC)c1ccc2c(C)cc(=O)oc2c1,inactive,–
CC[C@@H](N)CO,–,1.18% [at 95 µM] (inactive)
CCCOC(=O)c1cc(O)c(O)c(O)c1,inactive,–
CC(=O)CC(=O)Nc1ccc2[nH]c(=O)[nH]c2c1,–,10.3% (inactive)
OCCN1CCNCC1,inactive,–
